The text below walks through data of PubChem BioAssay (NCI).

The panel holds about 83,000 compounds, 20% with a hit somewhere; the sample as a whole holds those more often.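 48-hour exposure, single concentration, 96-well plates; percent growth endpoint where 0 means no net growth. Active: below 10.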 Values without a mark were called inactive. Activity calls are given as the source filed them.

Test systems include SN12C renal; UO-31 renal; TK-10 renal; ACHN renal; CAKI-1 renal; MOLT-4 leukemia; A498 renal; EKVX NSCLC; CCRF-CEM leukemia.
What all share (assay): NCI-60 one-dose screen, 48 h (100 = growth as untreated, 0 = no growth, -100 = all killed)
Holding throughout (settings): 10 µM

Take `C[C@]12CC[C@@H]3c4ccc(OS(=O)(=O)O)cc4CC[C@H]3[C@@H]1CC[C@@H]2NS(=O)(=O)c1ccc(-c2ccccc2)cc1`: the growth in the assay with SN12C renal was 68.7%; with UO-31 renal, 40.8%; with TK-10 renal, 93.3%; in the assay on ACHN renal, 47.7%; with CAKI-1 renal it was 66.2%; with MOLT-4 leukemia, 31.4%.
On to `CSc1ccc(-c2cc(-c3ccc(NC(=O)CCCN4CCCC4)cc3)nc(-c3ccc(NC(=O)CCCN4CCCC4)cc3)c2)cc1`, for which the growth is 77.8% in the assay on SN12C renal; 84.9% in the assay with UO-31 renal; 73.8% with TK-10 renal; 86.1% in the assay with ACHN renal; 83.6% in the assay with CAKI-1 renal; 74.2% in the assay on A498 renal. Besides, the growth in the assay with MOLT-4 leukemia is 4.93% (active).
`CN1CCN(C2=Nc3ccccc3Oc3ccc(Cl)cc32)CC1`: the growth in the assay with EKVX NSCLC is 107%; in the assay with SN12C renal, 100%; in the assay with UO-31 renal, 77.1%; with TK-10 renal, 89.7%; in the assay on ACHN renal, 93.6%; in the assay with A498 renal it was 81.3%. Moreover, the growth in the assay on CCRF-CEM leukemia was 99.6%; with MOLT-4 leukemia, 80.3%.
As for `COC(=O)c1c[nH]c2cc(OC(C)C)c(OC(C)C)cc2c1=O`, the growth with EKVX NSCLC is 98.8%; in the assay on SN12C renal, 108%; in the assay on UO-31 renal it was 84%; in the assay on TK-10 renal, 113%; in the assay with ACHN renal, 100%; with CAKI-1 renal, 97.2%. Also, the growth in the assay with CCRF-CEM leukemia was 80.9%; with MOLT-4 leukemia, 109%.
For the compound `Nc1nc(Cn2c(-c3nonc3N)nc3ccccc32)nc(N2CCCCC2)n1`, the growth was 98.2% with SN12C renal; 109% in the assay with TK-10 renal; 95.3% in the assay on ACHN renal; 85.8% in the assay on CAKI-1 renal; 88.6% with A498 renal; 85.7% in the assay with CCRF-CEM leukemia. The growth in the assay on MOLT-4 leukemia was 83.2%.
In the case of `CC(C)(C)c1ccc(S(=O)(=O)N[C@H]2CC[C@H]3[C@@H]4CCc5cc(OS(=O)(=O)O)ccc5[C@H]4CC[C@]23C)cc1`, the growth in the assay with SN12C renal was 27.4%; in the assay with UO-31 renal it was 17%; with ACHN renal, 33.4%; in the assay with CAKI-1 renal it was 41.5%; with A498 renal it was 28.1%; with MOLT-4 leukemia, 15.2%.
On to `CC(C)(C)c1ccc(S(=O)(=O)N[C@H]2CC[C@H]3[C@@H]4CCc5cc(O)ccc5[C@H]4CC[C@]23C)cc1`, for which the growth was 28.4% in the assay with SN12C renal; 25.1% in the assay on UO-31 renal; 67.5% with TK-10 renal; 35.2% with ACHN renal; 38.9% with CAKI-1 renal; 33.6% in the assay with A498 renal. For the same compound, in the assay on MOLT-4 leukemia, the growth is 16.8%.
With `Nc1cc(-c2ccncc2)c[nH]c1=O`, the growth in the assay on EKVX NSCLC is 84.1%; in the assay on SN12C renal it was 104%; in the assay on UO-31 renal, 82.5%; in the assay on TK-10 renal, 99.9%; with ACHN renal, 102%; in the assay with CAKI-1 renal it was 99.5%. For the same compound, the growth was 73.3% in the assay with A498 renal, 113% in the assay on CCRF-CEM leukemia and 77.4% in the assay on MOLT-4 leukemia.
With `O=C(CNc1nnc(-c2cccnc2SCc2ccccc2)s1)Nc1nc(Cl)cc(Cl)n1`, the growth in the assay with EKVX NSCLC is 112%; in the assay with SN12C renal, 103%; with TK-10 renal it was 125%; in the assay on ACHN renal it was 119%; in the assay on CAKI-1 renal it was 102%; in the assay with A498 renal, 121%. Besides, the growth with CCRF-CEM leukemia is 102%; in the assay with MOLT-4 leukemia, 95.4%.
For the compound `CCCCC(CC)CN=C(N)NC(N)=NCCCCCCN=C(N)NC(N)=NCC(CC)CCCC` (stereo not drawn), the growth is -80.9% (active) in the assay with EKVX NSCLC; -85.3% (active) in the assay on SN12C renal; 4.54% (active) in the assay on UO-31 renal; -15.3% (active) with TK-10 renal; 4.41% (active) in the assay on ACHN renal; -17.3% (active) in the assay with CAKI-1 renal. The growth with A498 renal is -31.3% (active); in the assay on CCRF-CEM leukemia it was -54% (active); in the assay with MOLT-4 leukemia it was -73.7% (active).
In the case of `CCCCCOC(=O)Nc1nc(=O)n(C2O[C@H](C)[C@@H](O)[C@H]2O)cc1F` (stereo partly drawn), the growth was 99.2% in the assay on EKVX NSCLC; 99.5% with SN12C renal; 82.1% in the assay on UO-31 renal; 98.5% in the assay on TK-10 renal; 99.6% with ACHN renal; 90.5% with CAKI-1 renal. The growth is 82.3% with A498 renal, 96.7% in the assay with CCRF-CEM leukemia and 103% in the assay with MOLT-4 leukemia.
For `CCN1CC(CCN2CCOCC2)C(C(c2ccccc2)c2ccccc2)C1=O` (stereo not drawn), the growth in the assay on EKVX NSCLC is 97.8%; in the assay on SN12C renal, 98.4%; in the assay on UO-31 renal it was 85.5%; with TK-10 renal it was 114%; in the assay with ACHN renal, 107%; in the assay on CAKI-1 renal, 91.5%. The growth in the assay with A498 renal was 79.5%; in the assay on CCRF-CEM leukemia, 96.4%; with MOLT-4 leukemia, 100%.
In the case of `CO[C@H]1CC(O[C@@H]2/C(C)=C/C[C@@H]3C[C@@H](C[C@]4(C=C[C@H](C)[C@@H](C5CCCCC5)O4)O3)OC(=O)[C@@H]3C=C(C)[C@@H](O)[C@H]4OC/C(=C\C=C\[C@@H]2C)[C@]43O)O[C@@H](C)C1O[C@H]1C[C@H](OC)[C@@H](O)[C@H](C)O1` (stereo partly drawn), the growth is -94.3% (active) in the assay with EKVX NSCLC; -79.1% (active) in the assay with SN12C renal; -98.4% (active) in the assay with UO-31 renal; -85.5% (active) in the assay on TK-10 renal; -100% (active) with ACHN renal; -80.3% (active) with A498 renal. Besides, the figures for the growth in the assay with CCRF-CEM leukemia and in the assay with MOLT-4 leukemia were -44.1% (active) and -58.2% (active), respectively.
Consider `CCC1NC(=O)c2cc(S(N)(=O)=O)c(Cl)cc2N1` (stereo not drawn), for which the growth is 109% with EKVX NSCLC; 94% with SN12C renal; 98.8% in the assay on UO-31 renal; 106% in the assay on TK-10 renal; 108% in the assay on ACHN renal; 110% with A498 renal. In addition, the growth in the assay on CCRF-CEM leukemia is 97.7%; in the assay on MOLT-4 leukemia, 113%.
For the compound `CN1CCN(c2cc3c(cc2F)c(=O)c(C(=O)O)cn3-c2ccc(F)cc2)CC1`, the growth with EKVX NSCLC is 108%; with SN12C renal it was 97.3%; in the assay on UO-31 renal, 68.7%; with TK-10 renal it was 103%; with ACHN renal it was 95.1%; in the assay with CCRF-CEM leukemia, 102%. Moreover, the growth in the assay with MOLT-4 leukemia is 84.2%.
On to `CC(=O)O[C@@]12CO[C@@H]1C[C@H](O)[C@@]1(C)C(=O)[C@H](O)C3=C(C)[C@@H](OC(=O)[C@H](O)[C@@H](NC(=O)OC(C)(C)C)c4ccccc4)C[C@@](O)([C@@H](OC(=O)c4ccccc4)C12)C3(C)C` (stereo partly drawn), for which the growth with EKVX NSCLC is 59%; with SN12C renal it was 56.3%; with UO-31 renal it was 33.5%; with TK-10 renal, 42.1%; in the assay on ACHN renal, 56.9%; in the assay on CAKI-1 renal it was 4.8% (active). In addition, the growth with A498 renal is 22.6%; with MOLT-4 leukemia it was 25.4%.
Turning to `CCCc1nc(C(C)(C)O)c(C(=O)O)n1Cc1ccc(-c2ccccc2-c2nn[nH]n2)cc1`, the growth is 106% in the assay on EKVX NSCLC; 96.4% in the assay with SN12C renal; 84.6% in the assay on UO-31 renal; 96.8% in the assay with TK-10 renal; 93.5% in the assay with ACHN renal; 92.6% with CAKI-1 renal. The growth with A498 renal was 80.2%; with CCRF-CEM leukemia, 95.8%; in the assay with MOLT-4 leukemia it was 107%.
